Results published in PubChem BioAssay (NCATS).
Records with an inconclusive call do not appear. Entries that show only a call come without a potency. Activity calls are given as the source filed them. Unless noted, calls follow the shape of the dose curve; as a rule, active = well fitted curve in the direction sought with a large enough effect; inconclusive = small, poorly fitted or top-dose-only effect, or another doubt; inactive = no such curve, though single readings can be large; an effect the other way counts as inactive or inconclusive.

How the values were obtained:
[1] = High Content Imaging Cell-Based qHTS for Inhibitors of the mTORC1 Signaling Pathway in MEF (Tsc2-/-, p53-/-) Cells (AID 2666);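 also: percent of cells scored positive for phospho-rpS6 Ser235/236 immunostaining by imaging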
Procedure, shortened: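 Tsc2-/-, p53-/- MEFs (empty-vector stable) grown in DMEM + 10% FBS were exposed to compounds for 24 hrs at 37 degree Celsius, fixed, and stained with Alexa-488 anti-phospho-rpS6 Ser235/236 plus Hoechst. Imaging gave the percentage of positive cells per well.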

[2] = High Content Imaging Cell-Based qHTS for Inhibitors of the mTORC1 Signaling Pathway in MEF Cells (AID 2667); also: potency is read from the fitted curve at half-maximal effect
Procedure, shortened: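 Tsc2-/-, p53-/- MEFs stably re-expressing WT Tsc2, grown in DMEM + 10% FBS, were treated with compounds for 24 hrs at 37 degree Celsius, fixed, and stained with Alexa-488 phospho-rpS6 Ser235/236 antibody plus Hoechst; results given as % positive cells.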

[3] = Cytometry Cell-Based qHTS for Inhibitors of the mTORC1 Signaling Pathway in MEF cells (AID 2668);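 also: Tsc2-/- p53-/- mouse embryonic fibroblasts stably re-expressing wild-type Tsc2; percent cells positive for phospho-rpS6 Ser235/236 relative to propidium iodide stain; series mostly up to about 38 µM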
Procedure, shortened: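 WT MEFs (Tsc2-/-, p53-/- stably re-expressing WT Tsc2) in DMEM + 10% FBS received compounds 24 hrs after plating, for 24 hrs at 37 degree Celsius. Fixed cells stained with Alexa-488 anti-phospho-rpS6 Ser235/236 and propidium iodide; laser-scanning cytometry read-out.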

[4] = target: Ubiquitin carboxyl-terminal hydrolase 2 (Homo sapiens) (UniProt O75604); test: qHTS Validation Assay for Inhibitors of Ubiquitin-specific Protease USP2a Using CHOP2 as the Reporter (AID 463106)
Procedure, shortened: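 Readout was coupled fluorescence (Ex 485/Em 531 nm), read 60 min after adding 25 nM final Ub-CHOP2 and 25 nM reporter substrate. Beforehand, 10 nM final USP2 core had 30 min at RT with compound in pH 8.0 buffer. Curves were fitted after normalization to NEM and flagged for artifacts using time-zero reads.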

[5] = target: DNA polymerase III PolC-type (Bacillus subtilis (strain 168)) (UniProt P13267); test: qHTS Validation Assay for the Inhibitors of DNA Replication in Gram-Positive Bacteria (AID 485295);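 also: PicoGreen fluorescence of double-stranded DNA made on primed circular M13 template; series mostly up to about 57 µM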
Procedure, shortened: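 Reconstituted B. subtilis holoenzyme (Pol III, beta clamp, SSB, primase) was preincubated with compound at room temperature, then given single-stranded circular M13Gori plus dNTPs and NTPs. EDTA-containing PicoGreen stopped the reaction, and dsDNA product was read by fluorescence.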

[6] = target: Tumor susceptibility gene 101 protein (Homo sapiens) (UniProt Q99816); test: qHTS Validation Assay for Iinhibitors of HIV-1 Budding by Blocking the Interaction of PTAP/TSG101 (AID 485342; calls by dose curve)
Procedure, shortened: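 Tsg101 binding domain (10 uM final) in pH 7.5 HEPES/NaCl/Tween 20/EDTA/TCEP buffer was mixed with pin-transferred compounds, then FITC-labeled PTAP peptide (50 nM final) was added; after 20 min at r.t., fluorescence polarization was read.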

[7] = qHTS Validation Assay to Find Inhibitors of Chronic Active B-Cell Receptor Signaling (AID 485345; active = well fitted curve in the direction sought with a large enough effect in the main read-out, with a control signal flat, not every such curve was filed as active)
Procedure, shortened: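 Read-out: ratio of filter-corrected green (IkappaBalpha fusion) to red (native) luciferase signal in doxycycline-induced TMD8 cells after 4 h at 37C. Titration spanned 46 uM–3 nM; Data were normalised to basal cells and 10 uM MG-132 wells.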

[8] = target: Beta-2 adrenergic receptor (Homo sapiens) (UniProt P07550); test: qHTS validation assay of beta-arrestin-biased ligands of beta2-adrenergic receptor (AID 485366)
Procedure, shortened: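 Agonist activity is measured as luciferase luminescence downstream of beta-arrestin recruitment to recombinant beta2-AR in Tango cells. Exposure lasts 18 hr at 37 degrees C, and curves are categorized by r2, response size and activity.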

[9] = target: Thioredoxin reductase 1, cytoplasmic (Rattus norvegicus) (UniProt O89049); test: qHTS Assay for Substrates of Mammalian Selenoprotein Thioredoxin Reductase 1 (TrxR1) (AID 488772);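 also: series mostly up to about 57 µM; a drop in NADPH fluorescence below the no-compound background marks a TrxR1 substrate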
Procedure, shortened: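 In this dual-purpose format, potential substrates are identified from the first fluorescence read after selenite addition, not from the 8-minute delta. Rat enzyme is preincubated with NADPH and then with compound at ~22 deg C.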

[10] = target: Thioredoxin reductase 1, cytoplasmic (Rattus norvegicus) (UniProt O89049); test: qHTS Assay for Inhibitors of Mammalian Selenoprotein Thioredoxin Reductase 1 (TrxR1) (AID 488773); conditions: Potency: inhibition;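 also: drop in NADPH fluorescence over an 8 min run after selenite addition; series mostly up to about 57 µM; nearly all actives have a fitted effect of over 40% in size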
Procedure, shortened: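 Inhibition is scored from the loss of NADPH fluorescence between first and last reads of an 8-min kinetic run. Selenite (400 uM) was the substrate, added after 15 min compound preincubation at room temperature.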

[11] = target: Flap endonuclease 1 (Homo sapiens) (UniProt P39748); test: qHTS Validation Assay for the Inhibitors of Human Flap endonuclease 1 (FEN1) (AID 488816); also: potency is read from the fitted curve at half-maximal effect
Procedure, shortened: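 qHTS format: compounds and 10 nM FEN1 incubated 15 min at room temperature before adding 50 nM substrate. Cleavage followed by reads at 0 and 15 min; normalized data fitted to a four-parameter Hill curve.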

[12] = target: ATP-dependent DNA helicase Q1 (Homo sapiens) (UniProt P46063); test: qHTS Validation Assay for Inhibitors of RecQ-Like Dna Helicase 1 (RECQ1) (AID 2353)
Procedure, shortened: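 RECQ1T1 50 nM; forked duplex (20 bp + 30-nt ss tails) 200 nM, ATP 2 mM final; pH 8.0, 2 mM MgCl2, 2.5 ug/ml poly(dI-dC); 15 min compound preincubation; discontinuous kinetic read over 2 h at RT.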

[13] = Cytometric Cell-Based qHTS for Inhibitors of the mTORC1 Signaling Pathway in MEF (Tsc2-/-, p53-/-) Cells (AID 2660);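 also: Tsc2 and p53 null MEFs carrying empty vector with compound for 24 h; percent of cells above a phospho-rpS6 to PI ratio cutoff in each well; series mostly up to about 38 µM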
Procedure, shortened: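 Readout: Alexa-488 phospho-rpS6 (Ser235/236) intensity divided by PI intensity, thresholded against 7.5 nM rapamycin wells and reported as % positive cells. PI cell count served as the viability measure. Compound exposure was 24 hrs at 37 degree Celsius.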

[14] = Quantitative high throughput screen for delayed death inhibitors of the malarial parasite plastid, 48 hour incubation (AID 488752); also: nearly all actives have a fitted effect of over 65% in size; also: potency is read from the fitted curve at half-maximal effect
Procedure, shortened: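 One-generation (48 h) growth assay: a decrease in luciferase signal from an integrated reporter in P. falciparum-infected red cells (0.1% parasitemia, 2% hematocrit) after compound exposure at 37 C indicates parasite inhibition.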

[15] = Validation screen for small molecules that induce DNA re-replication in MCF 10A normal breast cells (AID 463097); also: nearly all actives have a fitted effect of over 60% in size; also: potency is read from the fitted curve at half-maximal effect
Procedure, shortened: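 Readout: Hoechst nuclear fluorescence intensity, 405 ex / 500-530 em, by scanning plate imager; re-replication scored as increase in nuclei with elevated DNA content. Cells exposed to compound 48 hr, 37 C, 5% CO2 beforehand.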

[16] = target: ATP-dependent 6-phosphofructokinase (Trypanosoma brucei brucei) (UniProt O15648); test: qHTS Validation Assay to Find Inhibitors of T. brucei phosphofructokinase (AID 485368); also: potency is read from the fitted curve at half-maximal effect
Procedure, shortened: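 Inhibition derived from concentration-response curves of luminescence, ranked by r2, response size and curve class; the underlying reaction used 1.25 nM PFK, 0.1 mM ATP and 0.5 mM F6P, 45 min, room temperature.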

[17] = target: RecQ-like DNA helicase BLM (Homo sapiens) (UniProt P54132); test: qHTS Validation Assay for Inhibitors of Bloom's syndrome helicase (BLM) (AID 2364)
Procedure, shortened: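 Forked 20-bp duplex substrate (200 nM, TAMRA/BHQ-2) plus 2 mM ATP added after 15 min compound preincubation with 50 nM enzyme, pH 8.0, poly(dI-dC) 2.5 ug/ml. Strand separation followed by fluorescence (525/598 nm) over 2 h, normalized to enzyme-free and DMSO controls.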

[18] = target: Ferritin light chain (Equus caballus) (UniProt P02791); test: qHTS Validation Assay for Identification of Novel General Anesthetics (AID 2323); also: series mostly up to about 77 µM
Procedure, shortened: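 Competitive displacement of profluorescent 1-aminoanthracene (1-AMA, 50% saturated solution in PBS) from 10 uM horse-spleen apoferritin. Compounds incubated 10 min at room temperature; fluorescence read at 380 nm excitation/535 nm emission, normalized to free 1-AMA and complex, fitted with four-parameter Hill equation.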

[19] = Quantitative high throughput screen for delayed death inhibitors of the malarial parasite plastid, 96 hour incubation (AID 488745); also: series mostly up to about 29 µM; nearly all actives have a fitted effect of over 70% in size
Procedure, shortened: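 Decreased firefly luciferase luminescence indicates inhibited growth of reporter-integrated P. falciparum after two generations (96 h, 37 C, 5% CO2). Infected erythrocytes at 0.1% parasitemia, 2% hematocrit, in Albumax-supplemented RPMI 1640.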

Sequence of DNA polymerase III PolC-type (Bacillus subtilis (strain 168)) (P13267 whole entry, looked up): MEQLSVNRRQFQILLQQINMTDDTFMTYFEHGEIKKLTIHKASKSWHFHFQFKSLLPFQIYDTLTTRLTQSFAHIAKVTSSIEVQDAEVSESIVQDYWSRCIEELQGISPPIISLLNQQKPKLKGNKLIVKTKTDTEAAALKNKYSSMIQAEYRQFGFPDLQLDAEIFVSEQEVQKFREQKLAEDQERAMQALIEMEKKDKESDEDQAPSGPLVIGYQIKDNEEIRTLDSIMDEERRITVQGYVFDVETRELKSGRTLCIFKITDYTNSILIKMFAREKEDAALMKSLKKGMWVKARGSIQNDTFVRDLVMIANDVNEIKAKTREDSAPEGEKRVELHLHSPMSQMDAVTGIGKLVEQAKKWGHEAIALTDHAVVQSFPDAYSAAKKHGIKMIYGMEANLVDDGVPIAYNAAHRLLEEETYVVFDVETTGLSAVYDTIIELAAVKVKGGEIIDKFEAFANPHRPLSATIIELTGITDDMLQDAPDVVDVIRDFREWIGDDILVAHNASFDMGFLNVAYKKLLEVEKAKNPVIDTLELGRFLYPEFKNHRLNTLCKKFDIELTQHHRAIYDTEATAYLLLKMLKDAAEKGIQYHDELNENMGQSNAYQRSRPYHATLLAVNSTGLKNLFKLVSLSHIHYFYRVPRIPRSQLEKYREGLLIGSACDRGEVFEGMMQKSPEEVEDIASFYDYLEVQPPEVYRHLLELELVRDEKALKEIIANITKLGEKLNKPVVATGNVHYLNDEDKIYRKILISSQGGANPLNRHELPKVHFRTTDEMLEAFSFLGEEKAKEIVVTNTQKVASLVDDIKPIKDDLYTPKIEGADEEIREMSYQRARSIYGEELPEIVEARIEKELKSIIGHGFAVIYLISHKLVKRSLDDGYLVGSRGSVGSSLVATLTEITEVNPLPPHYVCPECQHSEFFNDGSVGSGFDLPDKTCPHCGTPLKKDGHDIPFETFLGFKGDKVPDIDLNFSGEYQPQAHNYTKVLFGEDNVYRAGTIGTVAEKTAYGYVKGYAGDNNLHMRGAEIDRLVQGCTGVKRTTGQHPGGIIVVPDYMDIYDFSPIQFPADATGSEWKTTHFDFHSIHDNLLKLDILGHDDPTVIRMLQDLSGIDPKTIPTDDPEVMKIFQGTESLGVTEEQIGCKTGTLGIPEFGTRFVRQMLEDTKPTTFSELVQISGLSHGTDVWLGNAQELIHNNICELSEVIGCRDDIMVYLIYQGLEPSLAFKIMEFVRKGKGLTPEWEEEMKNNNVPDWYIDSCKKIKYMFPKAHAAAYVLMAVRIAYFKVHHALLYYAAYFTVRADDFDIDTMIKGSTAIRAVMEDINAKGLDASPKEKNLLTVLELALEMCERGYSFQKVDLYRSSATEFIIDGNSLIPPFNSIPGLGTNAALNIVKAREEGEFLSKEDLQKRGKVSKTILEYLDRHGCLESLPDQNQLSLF
Sequence of Ubiquitin carboxyl-terminal hydrolase 2 (Homo sapiens) (O75604 whole entry, looked up): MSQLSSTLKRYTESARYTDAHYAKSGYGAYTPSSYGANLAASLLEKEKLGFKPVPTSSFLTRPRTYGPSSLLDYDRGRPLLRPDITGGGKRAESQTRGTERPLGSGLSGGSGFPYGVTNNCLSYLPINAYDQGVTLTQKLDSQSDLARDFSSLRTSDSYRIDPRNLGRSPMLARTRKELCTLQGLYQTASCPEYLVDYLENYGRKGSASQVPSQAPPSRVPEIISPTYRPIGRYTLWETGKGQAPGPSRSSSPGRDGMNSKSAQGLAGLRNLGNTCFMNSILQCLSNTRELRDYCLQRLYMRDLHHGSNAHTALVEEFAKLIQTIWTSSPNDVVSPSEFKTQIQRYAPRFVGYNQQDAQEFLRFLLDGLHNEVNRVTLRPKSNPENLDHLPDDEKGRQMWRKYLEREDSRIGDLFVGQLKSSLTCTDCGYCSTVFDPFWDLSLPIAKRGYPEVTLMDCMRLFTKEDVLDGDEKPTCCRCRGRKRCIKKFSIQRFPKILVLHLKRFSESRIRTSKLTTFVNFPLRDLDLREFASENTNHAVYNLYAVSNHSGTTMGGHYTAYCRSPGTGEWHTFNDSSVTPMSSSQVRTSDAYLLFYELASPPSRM
Sequence of Beta-2 adrenergic receptor (Homo sapiens) (P07550 whole entry, looked up): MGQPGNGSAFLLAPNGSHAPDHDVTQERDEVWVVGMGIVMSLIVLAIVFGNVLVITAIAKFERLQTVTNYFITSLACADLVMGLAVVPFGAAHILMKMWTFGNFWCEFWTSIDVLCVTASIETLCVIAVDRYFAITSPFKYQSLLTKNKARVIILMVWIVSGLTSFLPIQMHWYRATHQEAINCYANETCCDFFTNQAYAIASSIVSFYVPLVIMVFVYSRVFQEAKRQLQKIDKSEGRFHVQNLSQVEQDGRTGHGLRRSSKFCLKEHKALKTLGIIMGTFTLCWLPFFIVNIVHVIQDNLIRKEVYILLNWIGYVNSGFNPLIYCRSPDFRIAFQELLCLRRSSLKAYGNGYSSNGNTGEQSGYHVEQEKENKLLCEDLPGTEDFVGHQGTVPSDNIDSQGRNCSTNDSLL
Sequence of Thioredoxin reductase 1, cytoplasmic (Rattus norvegicus) (O89049 whole entry, looked up): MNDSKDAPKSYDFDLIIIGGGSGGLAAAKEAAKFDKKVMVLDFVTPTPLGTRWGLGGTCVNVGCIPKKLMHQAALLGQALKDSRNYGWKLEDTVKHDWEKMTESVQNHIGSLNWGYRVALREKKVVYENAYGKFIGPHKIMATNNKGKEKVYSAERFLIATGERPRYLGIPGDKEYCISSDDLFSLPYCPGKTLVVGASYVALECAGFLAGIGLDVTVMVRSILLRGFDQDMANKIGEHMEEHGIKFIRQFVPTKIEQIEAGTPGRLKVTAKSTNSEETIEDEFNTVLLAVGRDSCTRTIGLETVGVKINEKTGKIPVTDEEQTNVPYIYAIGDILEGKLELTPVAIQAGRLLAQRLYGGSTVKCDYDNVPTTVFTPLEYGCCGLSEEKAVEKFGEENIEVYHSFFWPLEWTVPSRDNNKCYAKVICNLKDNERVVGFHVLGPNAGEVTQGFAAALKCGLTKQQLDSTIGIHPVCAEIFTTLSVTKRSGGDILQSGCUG
Sequence of RecQ-like DNA helicase BLM (Homo sapiens) (P54132 whole entry, looked up): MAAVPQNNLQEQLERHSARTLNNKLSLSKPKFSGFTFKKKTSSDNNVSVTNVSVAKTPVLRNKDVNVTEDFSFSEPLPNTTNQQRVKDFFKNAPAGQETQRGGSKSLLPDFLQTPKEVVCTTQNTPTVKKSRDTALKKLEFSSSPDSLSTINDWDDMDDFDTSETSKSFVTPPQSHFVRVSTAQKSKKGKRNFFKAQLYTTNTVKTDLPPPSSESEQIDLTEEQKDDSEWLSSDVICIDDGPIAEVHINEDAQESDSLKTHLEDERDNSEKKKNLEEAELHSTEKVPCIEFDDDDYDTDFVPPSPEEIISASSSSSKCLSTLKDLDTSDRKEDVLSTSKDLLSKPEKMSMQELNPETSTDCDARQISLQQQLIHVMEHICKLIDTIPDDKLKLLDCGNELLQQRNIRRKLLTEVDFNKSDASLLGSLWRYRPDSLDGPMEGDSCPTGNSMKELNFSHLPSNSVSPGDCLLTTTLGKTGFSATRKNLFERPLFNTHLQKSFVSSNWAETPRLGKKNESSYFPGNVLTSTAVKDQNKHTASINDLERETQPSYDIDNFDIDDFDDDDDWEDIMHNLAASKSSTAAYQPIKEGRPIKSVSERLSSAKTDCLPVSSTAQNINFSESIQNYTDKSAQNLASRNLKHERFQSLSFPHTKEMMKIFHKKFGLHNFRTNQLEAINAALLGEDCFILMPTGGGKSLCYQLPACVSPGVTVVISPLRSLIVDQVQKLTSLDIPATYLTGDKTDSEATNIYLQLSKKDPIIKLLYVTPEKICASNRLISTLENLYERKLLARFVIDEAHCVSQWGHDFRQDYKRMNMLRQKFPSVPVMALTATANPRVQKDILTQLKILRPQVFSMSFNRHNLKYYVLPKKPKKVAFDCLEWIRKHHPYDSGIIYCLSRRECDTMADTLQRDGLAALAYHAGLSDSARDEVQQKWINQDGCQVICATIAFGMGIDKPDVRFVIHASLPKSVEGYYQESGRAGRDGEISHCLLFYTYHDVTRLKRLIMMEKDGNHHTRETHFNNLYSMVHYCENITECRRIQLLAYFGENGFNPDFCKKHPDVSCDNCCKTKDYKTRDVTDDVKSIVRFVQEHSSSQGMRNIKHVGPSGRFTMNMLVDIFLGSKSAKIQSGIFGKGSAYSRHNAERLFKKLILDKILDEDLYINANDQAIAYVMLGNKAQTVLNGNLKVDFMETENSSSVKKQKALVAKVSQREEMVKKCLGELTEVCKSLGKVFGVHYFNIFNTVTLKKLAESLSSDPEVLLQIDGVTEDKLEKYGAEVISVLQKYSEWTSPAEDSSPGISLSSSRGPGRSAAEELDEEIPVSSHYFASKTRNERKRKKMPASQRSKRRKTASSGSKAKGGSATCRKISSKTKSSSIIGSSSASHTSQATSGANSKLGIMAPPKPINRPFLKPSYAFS
Sequence of Tumor susceptibility gene 101 protein (Homo sapiens) (Q99816 whole entry, looked up, the tested form may be a part): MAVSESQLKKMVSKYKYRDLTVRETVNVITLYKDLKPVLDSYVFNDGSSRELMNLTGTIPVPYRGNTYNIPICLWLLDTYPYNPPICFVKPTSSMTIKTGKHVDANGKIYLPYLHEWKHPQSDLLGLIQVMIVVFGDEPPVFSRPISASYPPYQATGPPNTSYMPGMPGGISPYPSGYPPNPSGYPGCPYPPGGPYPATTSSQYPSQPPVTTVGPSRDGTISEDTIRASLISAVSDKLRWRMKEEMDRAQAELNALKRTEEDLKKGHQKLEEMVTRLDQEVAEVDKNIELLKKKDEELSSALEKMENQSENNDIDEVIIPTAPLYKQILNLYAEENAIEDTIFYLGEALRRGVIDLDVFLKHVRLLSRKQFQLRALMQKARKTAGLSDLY
Sequence of Ferritin light chain (Equus caballus) (P02791 2-175 limits assumed): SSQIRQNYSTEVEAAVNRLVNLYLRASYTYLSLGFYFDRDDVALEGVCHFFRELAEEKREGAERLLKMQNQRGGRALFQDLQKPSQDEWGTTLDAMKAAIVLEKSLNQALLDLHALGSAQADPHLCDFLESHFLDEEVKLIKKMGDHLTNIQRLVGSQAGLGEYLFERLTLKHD

Row | Structure (SMILES) | Potency [1] | Potency [2] | Potency [3] | Potency [4] | Potency [5] | outcome [6] | Potency [7] | outcome [8] | outcome [9] | Potency [10] | Potency [11] | Potency [12] | outcome [13] | Potency [14] | Potency [15] | Potency [16] | Potency [17] | Potency [18] | Potency [19]
1 | Cc1cn([C@H]2C[C@H](N=[N+]=[N-])[C@@H](CO)O2)c(=O)[nH]c1=O | inactive | inactive | inactive | inactive | inactive | inactive | inactive | inactive | inactive | inactive | inactive | – | – | – | – | – | – | – | –
2 | CC#C[C@]1(O)CC[C@H]2[C@@H]3CCC4=CC(=O)CCC4=C3[C@@H](c3ccc(N(C)C)cc3)C[C@@]21C | inactive | 11.7 µM (active) | – | inactive | – | inactive | – | inactive | inactive | inactive | inactive | – | – | – | – | – | – | – | –
3 | CCCCc1oc2ccccc2c1C(=O)c1cc(I)c(OCCN(CC)CC)c(I)c1 | inactive | 13.1 µM (active) | – | inactive | inactive | inactive | inactive | inactive | inactive | – | inactive | inactive | inactive | 9.28 µM (active) | – | – | – | – | –
4 | CN(Cc1cnc2nc(N)nc(N)c2n1)c1ccc(C(=O)N[C@@H](CCC(=O)O)C(=O)O)cc1 | – | inactive | inactive | inactive | inactive | inactive | inactive | inactive | inactive | inactive | inactive | inactive | inactive | inactive | inactive | 37.9 µM (active) | – | – | –
5 | O=C1Cc2cc(CCN3CCN(c4nsc5ccccc45)CC3)c(Cl)cc2N1 | – | inactive | inactive | inactive | inactive | inactive | – | inactive | inactive | – | inactive | – | – | – | – | inactive | – | – | –
6 | CN(C)C(=O)C(CCN1CCC(O)(c2ccc(Cl)cc2)CC1)(c1ccccc1)c1ccccc1 | – | – | – | inactive | – | inactive | – | inactive | inactive | – | – | inactive | – | – | – | inactive | – | – | –
7 | CCOC(=O)c1ncn2c1CN(C)C(=O)c1cc(F)ccc1-2 | – | inactive | inactive | inactive | – | inactive | inactive | – | – | – | – | inactive | – | – | inactive | inactive | – | – | –
8 | CC1COc2c(N3CCN(C)CC3)c(F)cc3c(=O)c(C(=O)O)cn1c23 (configuration not stated) | inactive | inactive | inactive | inactive | inactive | inactive | inactive | inactive | inactive | inactive | – | inactive | – | inactive | inactive | inactive | inactive | – | –
9 | NCCCCCC(=O)O | – | inactive | inactive | inactive | inactive | inactive | inactive | – | inactive | – | inactive | – | – | inactive | inactive | inactive | inactive | inactive | inactive
10 | CCN1CCCC1CNC(=O)c1cc(S(=O)(=O)CC)c(N)cc1OC (configuration not stated) | inactive | inactive | inactive | inactive | – | inactive | inactive | – | inactive | inactive | inactive | – | – | – | – | inactive | – | – | –
11 | COC(=O)Nc1nc2ccc(C(=O)c3cccs3)cc2[nH]1 | – | inactive | – | inactive | inactive | inactive | – | – | inactive | inactive | – | inactive | – | – | 0.158 µM (active) | – | – | inactive | –
12 | Cc1cnc(C(=O)NCCc2ccc(S(=O)(=O)NC(=O)NC3CCCCC3)cc2)cn1 | inactive | inactive | inactive | inactive | inactive | inactive | inactive | inactive | inactive | – | inactive | inactive | – | inactive | inactive | inactive | – | – | –
13 | C[C@](N)(Cc1ccc(O)c(O)c1)C(=O)O | – | – | – | inactive | – | inactive | inactive | – | inactive | – | 0.844 µM (active) | inactive | – | inactive | inactive | 9.53 µM (active) | – | inactive | –
14 | CC(C)C(=O)Nc1ccc([N+](=O)[O-])c(C(F)(F)F)c1 | inactive | inactive | inactive | inactive | – | inactive | inactive | – | inactive | – | inactive | inactive | inactive | inactive | inactive | inactive | inactive | – | inactive
15 | CCOC(=O)C(C)(C)Oc1ccc(Cl)cc1 | inactive | inactive | inactive | inactive | inactive | inactive | inactive | inactive | inactive | inactive | inactive | inactive | – | inactive | inactive | – | inactive | – | inactive
